# This is a sample that favours compounds with a hit; in the whole collection about 3.6% have one here.
# Pf apPOL inh = Pf-apPOL DNA polymerase inhibition; Recombinant Pf-apPOL, molecular beacon fluorescence, 1.5 h; inhibition, % at 10 µM; hit rate 0.25% among 210,000
# mHTT-CaM PPI inh = mHTT-calmodulin interaction abrogation; hit rate 3.6% among 190,000; P42858; AlphaScreen His-mHTT/GST-CaM binding, luminescence; AID 1671202; inhibition, % at 15 µM;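 further: 0% = both proteins with DMSO and 100% = one protein alone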
# Numbers without * were called inactive; i = inactive; . = no result shown. No stated cut-off is given here; in the data, active means inhibition above about 50%; inactive means the rest.
SMILES,Pf apPOL inh,mHTT-CaM PPI inh
O=C(CCSc1ccccc1)NCCOc1ccc(-c2ccccn2)nn1,3,100*
CCOc1cccc2c1OC(c1cc(OC)c(OC)c(OC)c1)N1N=C(c3ccco3)CC21 (stereo not drawn),-20,47
CCc1ccc(CN2CCC(C(=O)NCc3ccco3)CC2)cc1,1,8
CC(C)NC(=O)N1CCCC(c2cccc(C(=O)NCc3ccc(N(C)C)cc3)c2)C1 (stereo not drawn),-8,17
COc1cc(CN2CCN(C/C=C/c3ccccc3)CC2)c([N+](=O)[O-])cc1OC,-9,82*
CC(C)(C)C(=O)N1CCN(Cc2ccccc2)CC1,-12,2
COc1ccc(NC(=O)c2sc3ccccc3c2Cl)cc1OC,-7,0
CCOc1ccc2ccccc2c1C(=O)NCC1COC2(CCCCC2)O1 (stereo not drawn),2,-11
COc1cc(OCc2ccccc2)ccc1CN1CCN(c2ccc(C(F)(F)F)cn2)CC1,-2,.
CCC(=O)N1c2ccccc2N(S(=O)(=O)c2ccc(C)cc2)C1c1ccc(N(C)C)cc1 (stereo not drawn),4,53*
Cc1cccc(NC(=O)N2CC3CCCN3c3ccccc32)c1C (stereo not drawn),-3,30
CCOc1ccc(N=c2scc(-c3ccccc3)n2CCO)cc1,-3,35
O=C(Nc1cccnc1)C(=O)Nc1cccnc1,-5,82*
Cc1cccc(NC(=O)CN2C(=O)C(c3ccc(F)cc3)=NC23CCCC3)c1C,-4,0
CSc1ccccc1C(=O)N1CCN(c2c(C)nn(C3CCS(=O)(=O)C3)c2C)CC1 (stereo not drawn),-1,-2
O=C(NCCO)/C(=C\c1ccc2c(c1)OCO2)NC(=O)c1ccc(Br)cc1,2,0
COc1cccc(C2=NN(C(=O)CN(C)C(C)=O)C(c3ccc(F)cc3)C2)c1 (stereo not drawn),-2,17
COc1ccc(C2=NC3(CCNCC3)NC(c3cc(Br)ccc3O)C2)cc1 (stereo not drawn),-2,71*
O=C(c1ccc2c(c1)C1C=CCC1C(c1ccc(Cl)cc1)N2)N1CCOCC1 (stereo not drawn),-1,83*
O=CNC1CCCc2c1[nH]c1ccc(Br)cc21 (stereo not drawn),-4,30
Cc1ccc(N=Cc2cc(C)c(C)cc2O)c(O)c1,8,53*
Cc1[nH]nc2c1C(c1cc(Cl)cc(Cl)c1O)C(C#N)=C(N)O2 (stereo not drawn),0,10
CCc1ccc(N2C(=O)C3N=NN(c4cc(C)cc(C)c4)C3C2=O)cc1 (stereo not drawn),0,-7
Cc1cc2[nH]c(C(=O)Nc3ccccc3Cl)c(CN3CCOCC3)c2s1,33,20
COc1ccc(C(=O)N2CCC(c3noc(-c4cccc(OC)c4)n3)CC2)cc1,-2,4
SMILES,Pf apPOL inh,mHTT-CaM PPI inh
Cc1ccc(Nc2nc(-c3ccc(O)c(O)c3)cs2)nc1,-4,79*
Cc1cncn(CC(=O)Nc2ccccc2OC(F)(F)F)c1=O,-1,-8
COc1ccccc1N1CCN(C(=O)COc2ccc(Br)cc2C)CC1,-4,23
COc1ccccc1-c1nc(C2CCN(C(=O)c3ccccc3)CC2)no1,-1,11
Cc1ccccc1CNC(=O)C1(C)CCCN(C(=O)c2ccc(F)cc2)C1 (stereo not drawn),-2,-2
COc1cc(C=Nc2ccc(Nc3ccccc3)cc2)cc(OC)c1OC,-2,76*
Cc1cc(/C=N/O)c(S(C)(=O)=O)s1,.,i
COc1cc(O)c(C(CCN2CCOCC2)c2ccc3c(c2)OCO3)c(OC)c1 (stereo not drawn),-7,24
CC1C(=O)N2CCCc3cc(NC(=O)COc4ccc5ccccc5c4)cc1c32 (stereo not drawn),-12,52*
COc1ccc(C2CC(=O)C3=C(C2)Nc2ccccc2NC3c2cccc([N+](=O)[O-])c2)cc1OC (stereo not drawn),14,32
CCOC(=O)N1CCN(C(=O)CCc2csc(NC(=O)c3ccc(F)cc3)n2)CC1,-8,-15
COc1cc(C2=NOC(C(=O)Nc3cccc(C(C)=O)c3)C2)cc(OC)c1OC (stereo not drawn),-3,26
CC(C)(N=Nc1ccccc1)NC(=S)Nc1ccccc1,-2,.
O=[N+]([O-])c1cc([N+](=O)[O-])c2cc(-c3ccco3)[nH]c2c1,.,53*
Cc1cc(O)c2c(c1)OC(=Cc1cccc(Br)c1)C2=O,-13,56*
COc1cccc(NC(=O)N2CCCC3(C2)Nc2ccccc2NC3=NC(C)(C)C)c1 (stereo not drawn),2,12
CCOC(=O)c1cnc2nc(C)ccc2c1Nc1cccc(Cl)c1,-13,63*
CCOc1ccc(C2C(=O)N(C3CCCCC3)CC(=O)N2Cc2ccccc2Cl)cc1OC (stereo not drawn),-7,58*
CCC1=NN(C(=O)c2cccc(Cl)c2)C(O)(C(F)(F)F)C1 (stereo not drawn),4,-4
COc1cccc2c1NC(c1ccc(Cl)cc1)C1CC=CC21 (stereo not drawn),2,59*
O=C(NCc1ccco1)Nc1ccc2snnc2c1,-2,4
Fc1ccc(Nc2nc(N3CCOCC3)nc3[nH]ncc23)cc1,-2,-11
COc1cccc(OCCOCCN2CCCCC2)c1,-6,2
O=c1cc(-c2ccccc2)oc2c(CN3CCCCC3)c(O)c(CN3CCCCC3)c(O)c12,3,39
CN1CCN(C(=O)CSc2nc3c(c(C(F)(F)F)c2C#N)CCC3)CC1,.,62*
SMILES,Pf apPOL inh,mHTT-CaM PPI inh
COC(=O)c1ccc(NC(=O)N2CC(C)Oc3ccccc32)cc1 (stereo not drawn),-4,-4
COc1ccc(CNC(=O)C2(C)CCCN(C(=O)c3cccc(Cl)c3)C2)cc1 (stereo not drawn),-9,-6
CCN1CC=C2C(C#N)=C(N)C(C#N)(C#N)C(c3ccc(F)cc3F)C2C1 (stereo not drawn),2,10
Cc1ccc(C(=O)N2CCN(S(=O)(=O)c3ccc(C)cc3)C2c2ccc(N(C)C)cc2)cc1 (stereo not drawn),1,50*
CC(C)CN1CCC(C(=O)N2CCCC2)CC1,88*,-4
COc1ccc(-c2csc(Nc3ccc(NC(C)=O)cc3)n2)cc1,0,60*
CCc1ccc(OCCS(=O)(=O)Nc2ccc(N3CCOCC3)cc2)cc1,-13,25
O=C(Cn1cnc2ccccc2c1=O)NCCOc1ccc(-c2ccccn2)nn1,-6,100*
O=[N+]([O-])C(/C=C(\Cl)[N+](=O)[O-])=C1Nc2ccccc2N1,3,88*
Cc1ccccc1S(=O)(=O)NCCC1CCN(C(=O)c2ccccc2)CC1,-6,45
CCC(CO)NCC(O)Cn1c2c(c3cc(C)ccc31)CCCC2 (stereo not drawn),-8,54*
CCc1nc2cc(N3CCCC(C(=O)N4CCCCC4)C3)cnc2nc1CC (stereo not drawn),-3,0
CCOc1ccc(-c2csc(=Nc3ccccc3)n2CCN2CCOCC2)cc1,-3,22
COc1ccc(C2=NN(CC(=O)NC3CCCC(C)C3C)C(=O)CC2)cc1 (stereo not drawn),-18,13
O=C(Nc1ccc([N+](=O)[O-])cc1)c1cnccn1,-3,13
O=C1C(=Cc2ccccc2Br)Oc2cc(OC(=O)C3CC3)ccc21,-7,0
Cc1ccc(NC(=O)c2cc([N+](=O)[O-])ccc2NCCO)cc1,-6,14
